# Screening results: PubChem, National Center for Advancing Translational Sciences (NCATS)
# Cycloheximide cs: counter-screen hit for Shiga toxin inhibitors, cycloheximide; AID 2314; hit rate 12% among 300,000; cell reporter, cycloheximide protein synthesis inhibition counterscreen; max response, %; in the data active = max response mostly above about 13%, no sharp cut-off; inactive = mostly below about 14%; note: read at 38.3 µM for the half of the compounds with a filed dose; 0% is about no effect
# LmPK inhibitor: inhibitors of Leishmania mexicana pyruvate kinase | purified LmPK, Kinase-Glo ATP luminescence, 1 h | Potency, µM (top dose mostly 57.5 µM), inactives show top-dose activity change, negative = inhibition, most hits filed as inhibitors | Q27686 | hit rate 0.37% among 290,000; note: potency is the fitted concentration of half-maximal effect; % is set by controls: 0 for no effect and ±100 for the full control effect
# Target sequence (Q27686 whole entry, looked up): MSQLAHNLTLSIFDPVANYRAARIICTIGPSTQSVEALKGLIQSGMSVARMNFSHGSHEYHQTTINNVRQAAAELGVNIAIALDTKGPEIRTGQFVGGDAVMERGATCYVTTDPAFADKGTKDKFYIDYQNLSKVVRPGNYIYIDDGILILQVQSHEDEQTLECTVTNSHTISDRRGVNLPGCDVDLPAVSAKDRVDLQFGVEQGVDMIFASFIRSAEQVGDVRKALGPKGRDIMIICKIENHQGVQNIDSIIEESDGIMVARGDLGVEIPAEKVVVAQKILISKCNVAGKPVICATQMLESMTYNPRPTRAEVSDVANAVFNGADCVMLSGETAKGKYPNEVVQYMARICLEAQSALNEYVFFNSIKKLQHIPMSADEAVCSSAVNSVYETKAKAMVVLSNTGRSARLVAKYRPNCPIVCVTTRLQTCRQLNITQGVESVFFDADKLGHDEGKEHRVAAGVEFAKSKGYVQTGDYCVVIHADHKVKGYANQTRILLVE
#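 In 50 mM imidazole pH 7.2 with 7 mM MgCl2, LmPK (0.1 nM) turned over PEP (0.5 mM) and ADP (0.1 mM) for 1 h at room temperature. Luciferase read-out of ATP.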
# Giardia FBPA inh: inhibitors of Giardia lamblia fructose-1,6-bisphosphate aldolase; purified Giardia FBPA; hit rate 0.71% among 290,000; Potency, µM (titrated, usually from 59.6 µM), without a hit: at the top dose activity, negative = inhibition, usual class: inhibitors; A8B2U2; note: potency is the fitted concentration of half-maximal effect; % is set by controls: 0 for no effect and ±100 for the full control effect; nearly all actives have a fitted effect of over 55% in size
#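 40 nM FBPA preincubated 10 min at RT with compound (up to 57.5 uM final), then substrate plus GAPDH/TPI/NAD/arsenate coupling and diaphorase/resazurin added. Fluorescence read after 20 min at RT, 525/598 nm.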
# Shiga inhibitor: blocks Shiga toxin action in Vero cells. Vero cells, Shiga toxin protein synthesis inhibition reporter. inhibition, % at 38.7 µM. hit rate 9.2% among 290,000. AID 2315; in the data active = inhibition mostly above about 28%, no sharp cut-off; inactive = mostly below about 43%; note: 0% is about no effect
# Sm TGR inh: blocks Schistosoma mansoni thioredoxin glutathione reductase | Potency, µM (highest dose often 114 µM), inactives show at the highest dose activity change, negative = inhibition, hits mostly inhibitors | Q962Y6 | hit rate 3% among 360,000 | purified TGR, DTNB reduction, TNB absorbance 405 nm; note: potency is the fitted concentration of half-maximal effect; % is set by controls: 0 for no effect and ±100 for the full control effect; nearly all actives have a fitted effect of over 60% in size
#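 First, TGR (20 nM dispensed) and NADPH were mixed with compound. Second, a 15 min room-temperature incubation followed. Third, further NADPH and then DTNB were added to start the reaction. Finally, TNB absorbance was monitored kinetically.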
# TbPYK inhibitor: blocks Trypanosoma brucei pyruvate kinase. hit rate 0.12% among 410,000. AID 624173. Potency, µM (highest dose often 76.8 µM), for inactives: at the highest dose activity, negative = inhibition, hits mostly inhibitors. Q57TT1. TbPYK enzyme, Kinase-Glo Plus ATP luminescence, 45 min; note: potency is the fitted concentration of half-maximal effect; % is set by controls: 0 for no effect and ±100 for the full control effect; nearly all actives have a fitted effect of over 50% in size
#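 Luminescent Kinase-Glo Plus end-point after 45 min room-temperature reaction of T. brucei pyruvate kinase started with 130 uM ADP (final). Buffer TEA 50 mM pH 7.2 with KCl, MgCl2, BSA, Tween-20; titration-based qHTS with fitted concentration-effect curves.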
# * marks the source's active call; other numbers are inactive results; ? = inconclusive; nt = not tested or not shown; [ ] = remark or other dose. The entries come from a sample that favours hits as a whole. Unless noted, calls come from the whole dose curve; as a rule, active = well fitted curve in the direction sought with a large enough effect; inconclusive = small, poorly fitted or top-dose-only effect, or another doubt; inactive = no such curve, though single readings can be large; an effect the other way counts as inactive or inconclusive.
SMILES,Cycloheximide cs,LmPK inhibitor,Giardia FBPA inh,Shiga inhibitor,Sm TGR inh,TbPYK inhibitor
O=C1OC(Cc2ccccn2)C(O)=C1C1=NCCCN1 (stereo not drawn),28*,-4%,6%,81*,-6%,-1%
CC(=O)Nc1ccc(N=C(C2=C(O)c3ccccc3C2=O)c2ccccc2)cc1,44*,1%,-9%,63*,-10%,6%
CCCCn1c(N)c(N(CC(C)C)C(=O)c2cc(-c3ccc(F)cc3)nc3ccccc23)c(=O)[nH]c1=O,nt,nt,nt,nt,0%,6%
Cc1cc([N+](=O)[O-])ccc1NCc1ccc2c(c1)OCCO2,15,6%,1%,33,4%,1%
O=C(CCN1CCOCC1)Nc1ccc(Br)cc1C(=O)c1ccccc1,1,-2%,?,-6,25µM*,4%
Cc1cc(C(=O)Nc2ccc3c(c2)OCO3)no1,8,-6%,nt,10,-8%,-8%
Cc1ccc(NC(=O)CN2C(=O)c3ccccc3S2(=O)=O)cc1C,11*,0%,-3%,11,3%,5%
COc1ccc(Nc2oc(-c3ccccc3F)nc2C#N)cc1,34*,7%,3%,47*,-7%,-4%
Cc1ccc(-c2ccc(SCC(=O)N3CCCc4ccccc43)nn2)cc1,24*,2%,2%,52*,-16%,nt
Nc1ccc2nc3c(c(Cl)c2c1)CCCC3,29*,0%,-11%,28,?,-12%
COc1ccc(CCNC(=O)Cn2c(=O)nc(-c3ccccc3)c3ccccc32)cc1OC,nt,nt,nt,nt,-14%,1%
O=C(O)/C=C(/CC(=O)O)C(=O)O,nt,nt,nt,nt,nt,-2%
O=C(NCc1ccco1)Nc1ccc2snnc2c1,8,19%,1%,17,-1%,2%
O=C(Nc1ccccc1Cl)c1cc(=O)c2ccccc2o1,30*,6%,-4%,nt,0%,-4%
COc1ccc(C2=NN(C(=O)CSc3nc4ncc(Cl)cc4[nH]3)C(c3ccco3)C2)cc1 (stereo not drawn),21*,2%,-5%,-9,28µM*,-19%
Cc1nn(CCc2n[nH]c(=S)n2-c2ccc(F)cc2)c(C)c1[N+](=O)[O-],-2,?,-9%,-11,-7%,10µM*
CCCCC(=O)Nc1ccc(C(=O)N2CCCC(C(=O)OCC)C2)cc1 (stereo not drawn),20*,5%,7%,13,-1%,-20%
N/C(Cc1ccc([N+](=O)[O-])cc1)=N\OC(=O)Cc1ccccc1,11,-1%,0%,-8,3%,1%
CCOc1cc(C2c3c(-c4cc(C)ccc4O)n[nH]c3C(=O)N2CCCOC(C)C)ccc1O (stereo not drawn),nt,nt,nt,nt,8%,-9%
COc1ccc(NC(=O)CN(c2ccccc2OC)S(C)(=O)=O)c(OC)c1,nt,nt,nt,nt,-1%,1%
COc1ccc(-n2nc(C(=O)NCC(=O)N3CCC4(CC3)OCCO4)c3ccccc3c2=O)cc1OC,17*,5%,2%,37,-5%,-2%
Cn1c(/N=C/c2cccs2)nc2ccccc21,-6,14µM*,-2%,-13,0%,-14%
CNC(=O)CNC(=O)Nc1ccc(Cl)c(Cl)c1,-3,1%,4%,6,nt,-17%
COc1ccc(-c2nc(S(=O)(=O)c3ccc(C)cc3)c(N3CCCCC3)o2)cc1,nt,nt,nt,nt,10µM*,3%
CNC(=O)COC(=O)c1ccc(-c2nc3ccccc3s2)s1,29*,14µM*,0%,53*,-16%,-27%
SMILES,Cycloheximide cs,LmPK inhibitor,Giardia FBPA inh,Shiga inhibitor,Sm TGR inh,TbPYK inhibitor
Cc1cc(NC(=O)Nc2cc(F)ccc2F)no1,9.2*,3%,6%,35,0%,2%
O=C(NC(=S)N(Cc1ccccc1)c1ccccn1)C1CC1,13*,-2%,-19%,4,-5%,0%
CC(C)NC(=O)NS(=O)(=O)c1cnccc1NC1CC2CCC1C2 (stereo not drawn),7,6%,6%,-12,0%,-10%
O=C(NCc1ccccc1Cl)NCc1noc2ccccc12,nt,nt,nt,nt,1%,-4%
COc1ccc(-c2cc(C(=O)Nc3c(C)nn(Cc4ccc(C)cc4)c3C)no2)cc1OC,nt,nt,nt,nt,-2%,-4%
Cc1cccc(-n2cnc(C(=O)N3CCN(C)CC3)c2)n1,7,-4%,0%,10,nt,-6%
Cc1cc(C)c2c(=O)n(CC(=O)Nc3ccc(Br)c(C)c3)sc2n1,-2,-22%,-19%,19,-30%,8.9µM*
Cc1cc(C)c2c(n1)nn1c(C)c(CCC(=O)Nc3cccc(C)c3C)c(C)nc21,nt,nt,nt,nt,2%,2%
COC1(OC)N=C(N)C2(C#N)C(c3ccccc3)NC(C)=CC12C#N (stereo not drawn),3,0%,-27%,-10,-2%,-12%
O=C(Nc1cccc(S(=O)(=O)NC2=NCCCCC2)c1)c1cc(-c2ccc(Cl)cc2)nc2ccccc12,-4,2%,-9%,14,6%,-2%
O=C(OCC(=O)N1CCCC1)c1ccc(OC(F)(F)F)cc1,22*,9%,0%,70,9%,-3%
CCOC(=O)c1ccc(NC(=O)C2=C(C)C(=O)OC23CCN(C(C)C)CC3)cc1,nt,nt,nt,nt,0%,-3%
Oc1ccc2cc(Br)ccc2c1CN1CCCC1,-1,9%,-10%,-6,32µM*,2%
O=C(CCl)c1ccc2c(c1)CCN2C(=O)C1CC1,12,-1%,-10%,19,7.1µM*,nt
O=C(C1CCC1)N1CCN(c2ccc(Cl)cc2)CC1,12*,-7%,11%,14,-1%,-1%
N[C@@H](Cc1cc(CP(=O)(O)O)cc(-c2ccccc2Cl)c1)C(=O)O,6,nt,?,24,nt,nt
CC1CCN(CCCNC(=O)c2cc(Sc3ccc(F)cc3)nc3ccccc23)CC1,nt,nt,nt,nt,-6%,-5%
O=C(COc1ccc(CO)cc1)Nc1ccc(F)cc1,16*,0%,7%,26,0%,-7%
CC(C)c1ccc(CN(C)CC(O)c2ccccc2)cc1 (stereo not drawn),8,12%,?,13,-1%,-14%
COc1ccccc1NC(=O)Cn1c(=O)c(CNc2ccccc2)cc2cc(OC)c(OC)cc21,nt,nt,nt,nt,?,-3%
O=C(c1ccc(Cl)c(S(=O)(=O)NCc2ccco2)c1)N1CCN(c2ccccc2F)CC1,14,1%,1%,-5,-25%,-5%
O=[N+]([O-])c1ccccc1/C=N\N1CCN(c2ccccc2)CC1,36*,4%,0%,61*,-15%,-1%
